Data published in the supplement of paper PMC11732987, “Enantioselective OTUD7B fragment discovery through chemoproteomics screening and high-throughput optimisation” (Communications Chemistry, 2025).

The targets below were run with OC1CN(Cc2sccc12)C(=O)CCl (assay: log2 ratio of Biotin-Ahx-Ub-VS probe labelling (compound/DMSO); higher = less target engagement, active = hit call of the paper (q ≤ 0.05, log2 ratio ≤ -1)). Details: compound concentration: 50uM; treatment time: 3 h.
Experimental: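 Round 2 competitive ABPP in HEK293T lysate. Purified HTC-D2B compounds were tested at 50 and 200 µM for 3 h, followed by Biotin-Ahx-Ub-VS enrichment and diaPASEF LC-MS/MS. Values are the average log2 ratio (compound/DMSO) from an unpaired t-test (n=3 treated, n=26 DMSO).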

Chain of UniProt Q9UGI0 (Q9UGI0 whole entry): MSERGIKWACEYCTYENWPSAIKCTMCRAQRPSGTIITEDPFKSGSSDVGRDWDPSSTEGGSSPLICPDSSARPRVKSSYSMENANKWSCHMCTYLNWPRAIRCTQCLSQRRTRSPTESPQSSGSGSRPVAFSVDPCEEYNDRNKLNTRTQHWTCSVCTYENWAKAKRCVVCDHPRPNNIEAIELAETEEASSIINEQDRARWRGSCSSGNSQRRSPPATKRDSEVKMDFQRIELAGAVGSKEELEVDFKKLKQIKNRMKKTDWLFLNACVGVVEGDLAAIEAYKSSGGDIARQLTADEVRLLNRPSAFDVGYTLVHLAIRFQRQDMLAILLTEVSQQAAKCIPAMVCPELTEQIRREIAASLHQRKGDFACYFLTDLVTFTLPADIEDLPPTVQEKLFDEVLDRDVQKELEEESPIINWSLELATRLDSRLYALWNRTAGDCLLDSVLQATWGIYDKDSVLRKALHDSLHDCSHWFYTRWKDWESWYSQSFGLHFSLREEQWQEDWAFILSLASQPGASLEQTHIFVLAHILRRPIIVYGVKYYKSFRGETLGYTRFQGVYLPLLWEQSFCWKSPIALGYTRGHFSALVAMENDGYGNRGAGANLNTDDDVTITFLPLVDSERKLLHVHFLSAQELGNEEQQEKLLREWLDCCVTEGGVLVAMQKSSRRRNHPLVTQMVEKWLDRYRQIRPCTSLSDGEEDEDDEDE
Chain of UniProt Q9Y4E8 (Q9Y4E8 whole entry): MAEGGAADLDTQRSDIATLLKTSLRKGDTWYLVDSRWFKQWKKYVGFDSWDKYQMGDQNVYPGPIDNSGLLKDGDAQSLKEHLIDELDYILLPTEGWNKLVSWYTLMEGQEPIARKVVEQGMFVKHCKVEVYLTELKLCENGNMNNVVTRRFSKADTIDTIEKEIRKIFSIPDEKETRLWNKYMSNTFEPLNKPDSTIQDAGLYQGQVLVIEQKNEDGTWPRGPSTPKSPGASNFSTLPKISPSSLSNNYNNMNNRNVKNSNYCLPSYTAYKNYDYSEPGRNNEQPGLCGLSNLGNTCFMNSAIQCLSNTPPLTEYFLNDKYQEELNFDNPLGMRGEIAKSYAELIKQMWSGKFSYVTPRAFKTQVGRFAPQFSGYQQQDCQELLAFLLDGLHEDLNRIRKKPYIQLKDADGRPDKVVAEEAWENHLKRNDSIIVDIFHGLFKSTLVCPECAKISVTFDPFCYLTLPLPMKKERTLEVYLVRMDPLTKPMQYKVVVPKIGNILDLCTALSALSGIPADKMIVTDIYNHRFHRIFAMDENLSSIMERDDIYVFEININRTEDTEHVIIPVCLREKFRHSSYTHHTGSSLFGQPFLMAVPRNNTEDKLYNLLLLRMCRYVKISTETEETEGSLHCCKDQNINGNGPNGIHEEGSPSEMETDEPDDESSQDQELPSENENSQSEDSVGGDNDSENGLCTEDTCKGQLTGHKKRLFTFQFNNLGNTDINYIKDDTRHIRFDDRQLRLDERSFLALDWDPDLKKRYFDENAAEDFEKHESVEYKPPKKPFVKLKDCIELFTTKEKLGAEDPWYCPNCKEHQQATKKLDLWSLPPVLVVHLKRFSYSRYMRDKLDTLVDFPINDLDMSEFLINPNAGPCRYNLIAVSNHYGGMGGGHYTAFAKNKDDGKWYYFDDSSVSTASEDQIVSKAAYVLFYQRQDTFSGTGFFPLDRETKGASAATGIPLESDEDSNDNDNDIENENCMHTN
Chain of UniProt Q92560 (Q92560 whole entry): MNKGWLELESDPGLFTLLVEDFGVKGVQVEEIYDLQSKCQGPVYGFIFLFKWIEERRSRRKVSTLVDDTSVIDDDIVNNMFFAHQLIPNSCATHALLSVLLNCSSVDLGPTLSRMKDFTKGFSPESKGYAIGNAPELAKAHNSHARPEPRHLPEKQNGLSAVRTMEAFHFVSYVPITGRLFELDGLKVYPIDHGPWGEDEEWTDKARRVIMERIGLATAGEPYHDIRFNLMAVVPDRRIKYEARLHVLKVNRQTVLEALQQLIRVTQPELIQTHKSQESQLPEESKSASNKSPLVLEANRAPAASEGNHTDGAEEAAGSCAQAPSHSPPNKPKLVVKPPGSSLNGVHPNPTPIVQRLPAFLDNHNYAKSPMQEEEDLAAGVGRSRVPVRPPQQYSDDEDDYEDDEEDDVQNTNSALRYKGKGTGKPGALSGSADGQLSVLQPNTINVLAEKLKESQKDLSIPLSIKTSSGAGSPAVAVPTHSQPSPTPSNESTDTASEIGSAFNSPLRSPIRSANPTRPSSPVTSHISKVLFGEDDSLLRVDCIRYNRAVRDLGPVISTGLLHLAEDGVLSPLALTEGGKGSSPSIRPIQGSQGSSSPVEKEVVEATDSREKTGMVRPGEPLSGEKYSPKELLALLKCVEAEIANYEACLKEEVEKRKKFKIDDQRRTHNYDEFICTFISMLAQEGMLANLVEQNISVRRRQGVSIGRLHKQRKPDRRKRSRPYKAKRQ
Chain of UniProt Q53GS9 (Q53GS9 whole entry): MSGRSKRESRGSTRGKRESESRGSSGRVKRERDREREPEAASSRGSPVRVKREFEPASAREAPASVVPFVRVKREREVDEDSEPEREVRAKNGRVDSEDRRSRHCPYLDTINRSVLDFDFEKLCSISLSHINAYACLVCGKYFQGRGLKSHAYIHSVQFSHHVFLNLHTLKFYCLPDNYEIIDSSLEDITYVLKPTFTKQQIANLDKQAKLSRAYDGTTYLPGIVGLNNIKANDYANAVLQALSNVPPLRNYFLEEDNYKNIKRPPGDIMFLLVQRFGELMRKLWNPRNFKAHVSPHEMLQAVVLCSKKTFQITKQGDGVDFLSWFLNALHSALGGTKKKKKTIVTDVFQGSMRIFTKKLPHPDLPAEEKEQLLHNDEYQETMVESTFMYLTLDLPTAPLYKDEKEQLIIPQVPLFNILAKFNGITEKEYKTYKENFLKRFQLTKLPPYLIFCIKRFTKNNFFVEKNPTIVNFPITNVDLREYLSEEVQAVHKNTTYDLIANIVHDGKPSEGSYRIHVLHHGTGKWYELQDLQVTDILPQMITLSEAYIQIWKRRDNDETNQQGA
Chain of UniProt P09936 (P09936 whole entry, looked up): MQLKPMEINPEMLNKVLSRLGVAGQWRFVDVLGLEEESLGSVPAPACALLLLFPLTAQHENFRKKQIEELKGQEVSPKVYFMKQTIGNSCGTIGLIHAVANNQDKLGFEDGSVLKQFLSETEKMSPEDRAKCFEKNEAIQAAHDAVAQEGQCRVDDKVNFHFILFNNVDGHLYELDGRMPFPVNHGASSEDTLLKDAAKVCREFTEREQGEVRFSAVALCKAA
Chain of UniProt Q9NUU6 (Q9NUU6 whole entry): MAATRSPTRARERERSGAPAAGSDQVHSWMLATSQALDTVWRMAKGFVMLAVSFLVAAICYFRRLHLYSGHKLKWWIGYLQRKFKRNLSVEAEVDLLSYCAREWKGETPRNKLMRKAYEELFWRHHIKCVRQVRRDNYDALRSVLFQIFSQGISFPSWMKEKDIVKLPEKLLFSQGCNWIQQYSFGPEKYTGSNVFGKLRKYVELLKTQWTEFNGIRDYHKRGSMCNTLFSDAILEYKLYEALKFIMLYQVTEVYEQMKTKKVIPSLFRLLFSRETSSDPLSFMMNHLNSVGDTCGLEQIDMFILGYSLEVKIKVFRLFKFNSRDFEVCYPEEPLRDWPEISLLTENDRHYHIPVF
Chain of UniProt P40818 (P40818 whole entry): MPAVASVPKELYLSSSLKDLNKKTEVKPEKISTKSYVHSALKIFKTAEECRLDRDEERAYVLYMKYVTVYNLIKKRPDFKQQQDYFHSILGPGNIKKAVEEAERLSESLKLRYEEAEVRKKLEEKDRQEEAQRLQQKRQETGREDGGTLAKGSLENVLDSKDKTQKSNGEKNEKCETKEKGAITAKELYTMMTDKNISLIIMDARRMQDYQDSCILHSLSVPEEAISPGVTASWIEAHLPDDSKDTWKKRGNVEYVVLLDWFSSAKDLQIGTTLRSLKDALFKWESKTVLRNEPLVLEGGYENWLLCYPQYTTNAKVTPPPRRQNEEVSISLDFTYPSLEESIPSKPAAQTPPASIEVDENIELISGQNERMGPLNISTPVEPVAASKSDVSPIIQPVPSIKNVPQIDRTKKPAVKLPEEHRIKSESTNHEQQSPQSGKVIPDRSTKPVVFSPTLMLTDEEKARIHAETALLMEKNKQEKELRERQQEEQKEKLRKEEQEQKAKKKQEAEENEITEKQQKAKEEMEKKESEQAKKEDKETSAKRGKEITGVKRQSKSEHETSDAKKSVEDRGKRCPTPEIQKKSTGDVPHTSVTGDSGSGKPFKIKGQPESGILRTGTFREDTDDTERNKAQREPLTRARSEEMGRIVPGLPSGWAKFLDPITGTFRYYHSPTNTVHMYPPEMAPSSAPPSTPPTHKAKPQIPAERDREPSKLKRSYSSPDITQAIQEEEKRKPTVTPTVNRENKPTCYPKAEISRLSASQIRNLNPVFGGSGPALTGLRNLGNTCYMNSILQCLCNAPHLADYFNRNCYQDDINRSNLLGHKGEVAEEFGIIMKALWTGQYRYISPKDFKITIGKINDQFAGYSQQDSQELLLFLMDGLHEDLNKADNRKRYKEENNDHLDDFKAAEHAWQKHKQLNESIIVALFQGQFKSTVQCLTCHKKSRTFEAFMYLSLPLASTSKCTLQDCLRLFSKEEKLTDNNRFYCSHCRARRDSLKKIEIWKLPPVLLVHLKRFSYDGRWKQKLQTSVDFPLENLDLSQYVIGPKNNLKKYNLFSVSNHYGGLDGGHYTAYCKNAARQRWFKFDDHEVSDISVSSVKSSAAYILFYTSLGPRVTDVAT
Chain of UniProt Q96FW1 (Q96FW1 whole entry): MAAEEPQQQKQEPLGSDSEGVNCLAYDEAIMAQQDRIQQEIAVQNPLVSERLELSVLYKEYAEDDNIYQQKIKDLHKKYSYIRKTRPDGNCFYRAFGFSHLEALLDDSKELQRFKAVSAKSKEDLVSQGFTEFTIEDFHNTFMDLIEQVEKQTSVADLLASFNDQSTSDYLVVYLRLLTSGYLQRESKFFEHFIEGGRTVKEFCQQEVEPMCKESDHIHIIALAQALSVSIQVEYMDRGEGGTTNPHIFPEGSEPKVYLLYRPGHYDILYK

log2 ratio of Biotin-Ahx-Ub-VS probe labelling, active:
OTUD7B (UniProt Q6GQQ9) -4.49

log2 ratio of Biotin-Ahx-Ub-VS probe labelling, inactive:
USP15 (UniProt Q9Y4E8) -0.214
FAM105A (UniProt Q9NUU6) -0.0183
PSMD7 (UniProt P51665) -0.579
BAP1 (UniProt Q92560) -0.416
USP39 (UniProt Q53GS9) -0.0158
UniProt Q70EL2 0.0417
USP8 (UniProt P40818) -0.266
UniProt Q9UGI0 -0.451
USP48 (UniProt Q86UV5) -0.157
UCHL1 (UniProt P09936) -0.248
OTUB1 (UniProt Q96FW1) 0.196
USP12 (UniProt O75317) -0.0752
UCHL5 (UniProt Q9Y5K5) -0.2
USP34 (UniProt Q70CQ2) -0.156
UCHL3 (UniProt P15374) -0.332
USP28 (UniProt Q96RU2) -0.0634
USP36 (UniProt Q9P275) -0.243
UniProt P51784 0.0374
USP22 (UniProt Q9UPT9) 0.0108

Same assay, conditions: compound concentration: 200uM; treatment time: 3 h

log2 ratio of Biotin-Ahx-Ub-VS probe labelling, inactive:
USP15 (UniProt Q9Y4E8) -0.404
FAM105A (UniProt Q9NUU6) 0.114
PSMD7 (UniProt P51665) 0.371
BAP1 (UniProt Q92560) -0.818
USP39 (UniProt Q53GS9) 0.0541
UniProt Q70EL2 -0.242
USP8 (UniProt P40818) -0.144
USP48 (UniProt Q86UV5) -0.225
UCHL1 (UniProt P09936) -0.0486
OTUB1 (UniProt Q96FW1) -0.0449
USP12 (UniProt O75317) -0.294
UCHL5 (UniProt Q9Y5K5) -0.0949
USP34 (UniProt Q70CQ2) -0.0909
UCHL3 (UniProt P15374) -0.337
USP28 (UniProt Q96RU2) -0.321
USP36 (UniProt Q9P275) -0.0665
UniProt P51784 -0.0603
USP22 (UniProt Q9UPT9) -0.267

log2 ratio of Biotin-Ahx-Ub-VS probe labelling, active:
OTUD7B (UniProt Q6GQQ9) -5.43
UniProt Q9UGI0 -1.5
